Among the data in PubChem BioAssay (NCI) are growth values, retold here.

About 83,000 compounds went through this panel and 20% of them were active in at least one assay; those are over-represented in the sample as a whole.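 A percent growth of 40 corresponds to 60% growth inhibition; 0 means no net growth; -100 means all cells died. Active threshold: below 10.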 Activity calls are given as the source filed them.

This test relates to MDA-MB-468 breast. The experiment in a line: NCI-60 one-dose screen, 48 h (100 = growth as untreated, 0 = no growth, -100 = all killed). Conditions: 10 µM unless noted.
Regarding `CC1(C)OC2COC3(C(=O)O)OC(C)(C)OC3C2O1` (stereo unspecified), the growth is 93.6% (inactive).
In the case of `C=C1C(=O)O[C@H]2[C@H]1CC/C(COC(=O)C(=O)c1cn(C)c3ccc(Cl)cc13)=C\CC[C@@]1(C)O[C@@H]21` it was -88.2% (active).
In the case of `O=C(CCN1C(=O)c2ccccc2C1=O)Nc1ccc(Cl)cc1`, the growth is 116% (inactive).
As for `COc1ccc(-c2c(-c3ccc(OC)c(O)c3)cnc3ncnn23)cc1`, the growth was 109% (inactive).
For `CC(C)(C)[Si](C)(C)OC1[C@@H](CNC(N)=O)O[C@@H](n2cnc3c(NC(=O)Nc4ccccc4)ncnc32)[C@H]1O[Si](C)(C)C(C)(C)C` (stereo partly specified), the growth is 85.2% (inactive).
For the compound `CCc1c2c(nc3ccc(OC(=O)OCc4ccc(B5OC(C)(C)C(C)(C)O5)cc4)cc13)-c1cc3c(c(=O)n1C2)COC(=O)[C@]3(O)CC`, the growth was -33.6% (active).
In the case of `NS(=O)(=O)c1ccc(Nc2nc(N/N=C/c3ccc(Cl)cc3)nc(Nc3ccccc3)n2)cc1` it was 66.6% (inactive); in that of `CC1Cc2ccccc2O1` (stereo unspecified), 120% (inactive).
Take `C/C(=N\Nc1cccc(Cl)n1)c1ccccn1`: the growth is -31.3% (active).
Under `Cc1ccc(-c2nc(N3CCNCC3)c3oc(-c4ccc(C)cc4)nc3n2)cc1` stands -33.5% (active); under `N#CCCCCCn1c2ccccc2c2c3c(c4c5ccccc5[nH]c4c21)C(=O)N(O)C3=O`, -32% (active); under `COc1cc(-c2ccc3c(c2)NC(=O)/C3=C\c2ccc[nH]2)ccc1O`, 16.6% (inactive).
Under `Nc1ccc(Cl)c([N+](=O)[O-])c1` stands 98.5% (inactive); under `COc1cc2nc(Cl)nc(Nc3cccc(C(=O)/C=C/c4ccccc4)c3)c2cc1OC`, 68.9% (inactive).
As for `COc1ccc(-c2cc(-c3ccc(N(C)C)cc3)n3c(n2)nc2ccccc23)cc1`, the growth was 50.8% (inactive).
Under `N#Cc1ccccc1Cn1c2nc(=N)c3ccccc3c-2nc2ccccc21` stands 24.3% (inactive); under `O=C(Nc1cccc2c(O)c(N=Nc3ccc(S(=O)(=O)Nc4nccs4)cc3)cc(N=Nc3ccc(S(=O)(=O)Nc4nccs4)cc3)c12)C(Cl)Cl`, 7.35% (active).
Consider `COc1ccc(-c2nn(-c3ccc(NC(=O)c4ccc(Cl)c(Cl)c4)cc3)cc2-c2ccncc2)cc1Cl`, for which the growth is 47% (inactive).
Under `COc1cccc(NC(=O)c2sc3nc4c(cc3c2N)C(O)CCC4)c1` (stereo unspecified) stands 48.6% (inactive).
In the case of `COc1ccc(-c2nc(SCCC(C)C)nc(N/N=C(/C)c3ccc(N)cc3)c2C#N)cc1` it was 103% (inactive); in that of `c1ccc2c(c1)ncn2-c1nc2ccccc2n2c1nc1ccccc12`, -40.5% (active).
Under `C=C(C)[C@@H]1CC[C@]2(C)[C@H](CC=C3[C@@H]4CC(C)(C)CC[C@]4(C(N)=O)CC[C@]32C)[C@@]1(C)CCC#N` stands 15.1% (inactive); under `COc1cc(-c2nc(/C=C3/C(=O)Nc4ccccc43)c3ccccn23)cc(OC)c1OC`, 87.9% (inactive).
Regarding `Cc1nn(-c2nc3ccccc3[nH]2)c2c1C(c1ccc3c(c1)OCO3)CC(=O)N2` (stereo unspecified), the growth was 47.7% (inactive).
In the case of `CCCCCCCCNC(=O)[C@@H](N)CSCOC(C)=O` it was 89.8% (inactive).
For the compound `Nc1ccc(C(=O)Nc2cccc(C(=O)Nc3ccc4c(O)c(N=Nc5ccc(N=Nc6ccc(S(=O)(=O)O)cc6)cc5)c(S(=O)(=O)O)cc4c3)c2)cc1`, the growth is 100% (inactive).
In the case of `Nc1nc2c(nnn2C2CC(O)C(CO)O2)c(=O)[nH]1` (stereo unspecified) it was 22.8% (inactive); in that of `CNc1sc(S(=O)(=O)NC)nc1S(=O)(=O)c1ccc(C)cc1`, 86.3% (inactive); in that of `CCCCCCCCCCCCCCCCCCOc1ccccc1CC(=O)NCC[N+]1(C)CCOCC1`, 13.7% (inactive).
With `C/C(=N\O)[C@@H]1CC[C@]2(CO)CC[C@]3(C)[C@H](CC[C@@H]4[C@@]5(C)CCCNC(C)(C)[C@@H]5CC[C@]43C)[C@@H]12`, the growth was 74.6% (inactive).
Regarding `Oc1ccc(Br)cc1Sc1cc(Br)ccc1O`, the growth was 82.3% (inactive).
Under `CCCn1cnc2c(c1=N)C(c1ccc(F)cc1)c1sc3c(CC)cccc3c1O2` (stereo unspecified) stands -47.9% (active); under `COc1cc2c(Nc3ccc(-c4ccc(N)cc4)cc3)ncnc2c(OC)c1OC`, 71.9% (inactive).
Consider `CC(O)CCNC(c1ccccc1)C(O)c1ccccc1` (stereo unspecified), for which the growth is 116% (inactive).
Under `COc1ccc(-c2cc3c(C)nc(N)nc3n(C3CCC(OCCO)CC3)c2=O)cn1` (stereo unspecified) stands -50% (active).
Take `C=C1CC[C@@H]2[C@@](C)(CCC[C@]2(C)C(=O)O)[C@@H]1CC[C@H](CO)CCO`: the growth was 108% (inactive).
